Assay outcomes deposited in PubChem BioAssay by National Center for Advancing Translational Sciences (NCATS).
A selection: hits, their analogues and other compounds. The true share with any hit is near 0.93%.
TRPML1 agonist – human mucolipin-1 channel agonism; TRPML1-expressing cells, Ca2+ dye fluorescence, FDSS; activation, % (no concentration beside the values); 0.12% of 410,000 active; in the data active = activation above about 50%; inconclusive = mostly about 30% to 49%; also: 0% is about no effect
Target sequence (Q9GZU1 whole entry, looked up): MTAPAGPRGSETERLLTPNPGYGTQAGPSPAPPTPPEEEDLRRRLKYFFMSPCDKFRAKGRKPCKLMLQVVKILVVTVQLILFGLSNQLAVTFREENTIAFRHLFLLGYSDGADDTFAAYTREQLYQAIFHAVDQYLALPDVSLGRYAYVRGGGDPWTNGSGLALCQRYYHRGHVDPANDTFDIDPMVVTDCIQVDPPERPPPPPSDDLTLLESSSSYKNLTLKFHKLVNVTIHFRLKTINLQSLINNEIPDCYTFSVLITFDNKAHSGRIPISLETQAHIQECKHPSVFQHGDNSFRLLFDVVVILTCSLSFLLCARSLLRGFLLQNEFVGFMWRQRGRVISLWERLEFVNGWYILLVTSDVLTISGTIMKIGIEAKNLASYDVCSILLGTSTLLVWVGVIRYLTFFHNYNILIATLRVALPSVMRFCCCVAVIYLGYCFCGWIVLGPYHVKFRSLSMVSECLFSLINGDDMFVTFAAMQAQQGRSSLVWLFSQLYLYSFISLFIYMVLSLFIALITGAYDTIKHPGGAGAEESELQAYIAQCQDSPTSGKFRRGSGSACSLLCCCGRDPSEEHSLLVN
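Tet-induced TRPML1-DL cells, 1,500 per well, cultured overnight, were loaded with a no-wash Ca2+ dye for 45–90 min. Calcium fluorescence was recorded on the FDSS for 110 s after compound addition, before the EC80 agonist (4 uM 54-4) was added.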
TRPML1 inh – human mucolipin-1 channel inhibition; TRPML1-inducible cells, Ca2+ dye fluorescence, FDSS; stronger effect = lower value; inhibition of EC80 agonist-evoked calcium signal; 0.02% of 390,000 active; AID 624415; activity change, negative = inhibition, % (concentration not given with the values); in the data active = activity change below about -50%; inconclusive = between about -30% and that limit;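 also: stimulus is agonist 54-4 at its EC80 concentration; % is scaled to controls: 0 for no effect and ±100 for the full control effect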
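TRPML1-DL cells, Tet-induced overnight (~16 h, 37 °C) at 1,500 cells/well, were loaded with Ca8 no-wash dye plus quencher for 45-90 min at room temperature. Compounds were pinned during FDSS kinetic reading; agonist 54-4 at EC80 (4 uM final) then added.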
PTHR1 agonist – agonists of human PTHR1 parathyroid hormone receptor; Q03431; AID 743266; HEK293 GP2 PTHR1 cells, GloSensor cAMP luminescence, 1 h; 0.075% of 410,000 active; Potency, µM (titrated, usually from 115 µM), without a hit: at the highest dose activation, usual class: activators; also: potency is read from the fitted curve at half-maximal effect; nearly all actives have a fitted effect of over 55% in size
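HEK-293-derived GP2 cells expressing PTHR1 and a GloSensor cAMP reporter, 3,000/well, plated overnight, given luciferin plus IBMX (each 0.5 mM as added) for 1 h at 37 °C, then compound for 1 h at 37 °C. Luminescence was read after 15 min at room temperature.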
TRHR enhancer – allosteric enhancers of human TRH receptor; P34981; TRHR cells, fluo-8 calcium fluorescence, EC20 TRH enhancement; enhancement, % at 2 µM; 0.66% of 360,000 active; AID 493056; in the data active = enhancement above about 30%; also: 0% is about no effect
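TRHR-expressing cells loaded with fluo-8 calcium dye were read kinetically (ex 480/em 530) during compound addition, then stimulated with an EC20 of TRH (10 nM final). Enhancement of the Gq-mediated intracellular calcium response was scored.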
TRHR agonist – TRH receptor (human) agonism; P34981; TRHR cells, calcium flux fluo-8, FDSS agonist mode; activation, % at 2 µM; 0.18% of 360,000 active; in the data active = activation above about 30%; also: 0% is about no effect
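Fluo-8-loaded TRHR cells; 10 s baseline, compound added, kinetic Ca2+ fluorescence read 1/s, agonist mode.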
GLP1R cytotox – cytotoxicity in counter-screen for GLP-1R inverse agonists; AID 624418; HEK293 cAMP-luciferase reporter cells, luminescence, 24 h; 0.13% of 410,000 active; Potency, µM (series often up to 38.3 µM), for the others: at the highest dose activity change, negative = inhibition, actives largely listed as inhibitors;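 also: loss of luciferase light is scored as toxicity; potency is read from the fitted curve at half-maximal effect; % is scaled to controls: 0 for no effect and ±100 for the full control effect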
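MLSMR compounds, 24 hr on cells at 37 deg C/5% CO2; luminescence after luciferase reagent (12 min RT). Inhibition counted as the undesired cytotoxic outcome.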
* = called active by the depositor; ! = repeats disagree; [ ] = dose if it differs, or a comment. Unless noted, calls follow the shape of the dose curve; as a rule, active = well fitted curve in the direction sought with a large enough effect; inconclusive = small, poorly fitted or top-dose-only effect, or another doubt; inactive = no such curve, though single readings can be large; an effect the other way counts as inactive or inconclusive.

Results for CCCCN(Cc1cc2cc(C)ccc2[nH]c1=O)C(=O)c1ccccn1 ?
TRPML1 agonist: 0; TRPML1 inh: -7; PTHR1 agonist: inactive; TRHR enhancer: 30*; TRHR agonist: 0; GLP1R cytotox: -17%

How did CCCCc1ccc(NS(=O)(=O)c2c(C)n(C)c(=O)n(C)c2=O)cc1 do in these assays?
TRPML1 agonist: 1; TRPML1 inh: 8; PTHR1 agonist: -1%; TRHR enhancer: 3; TRHR agonist: 2; GLP1R cytotox: -13%

What do the screens show for `O=C(Cn1nc(C(=O)O)c2ccccc2c1=O)Nc1cc(Cl)ccc1-n1cncn1`?
TRPML1 agonist: -1; TRPML1 inh: 3; PTHR1 agonist: 0%; TRHR enhancer: 37*; TRHR agonist: -1; GLP1R cytotox: -40%

How did COC(=O)c1cc(Nc2cc(C)c3c(O)cccc3n2)cc(C(=O)OC)c1 do in these assays?
TRPML1 agonist: 0; TRPML1 inh: 9; PTHR1 agonist: -22%; TRHR enhancer: 12; TRHR agonist: 0; GLP1R cytotox: -11%

How did Nc1nc2c(nc(N3CCOCC3)n2COCCO)c(=O)[nH]1 do in these assays?
TRPML1 agonist: 0

What do the screens show for `Cc1ccc(C)c(N2CCN(C(=O)c3cnn(C(C)(C)C)c3C3CCN(C(=O)OC(C)(C)C)CC3)CC2)c1`?
TRPML1 agonist: 51*; TRPML1 inh: -26; PTHR1 agonist: inactive; TRHR enhancer: -12; TRHR agonist: 17; GLP1R cytotox: -7%

How did N#C/C(=C\c1ccc(-c2ccccc2C(=O)O)o1)c1nc2ccccc2[nH]1 do in these assays?
TRPML1 agonist: 6; TRPML1 inh: -17; PTHR1 agonist: -16%; TRHR enhancer: 0; TRHR agonist: 46*!; GLP1R cytotox: 114%

How did COC(=O)c1cc(Nc2cc(C)c3ccc(O)cc3n2)cc(C(=O)OC)c1 do in these assays?
TRPML1 agonist: 1; TRPML1 inh: -6; PTHR1 agonist: -10%; TRHR enhancer: 32*; TRHR agonist: 1; GLP1R cytotox: 2%

Results for CCCCCCn1c(=O)[nH]c2nc3cc(N)ccc3nc2c1=O ?
TRPML1 agonist: 51*; TRPML1 inh: -10; PTHR1 agonist: inactive; TRHR enhancer: 31*; TRHR agonist: 130*; GLP1R cytotox: 360%

How did COc1cc(OC)c(N(C)C(=O)CCNC(=O)Cn2cnc3ccccc3c2=O)cc1Cl do in these assays?
TRPML1 agonist: 1; TRPML1 inh: -4; PTHR1 agonist: 12%[57.5 µM]; TRHR enhancer: 30*!; TRHR agonist: -1; GLP1R cytotox: 0%

Results for Nc1c(Br)cc(C=O)cc1Br ?
TRPML1 agonist: -1

Results for Clc1ccc(OCCN2CCOCC2)cc1 ?
TRPML1 agonist: 0; TRPML1 inh: -3; PTHR1 agonist: -16%; TRHR enhancer: 36*; TRHR agonist: 0; GLP1R cytotox: -4%

How did CCOc1ccc(C(=O)Nc2ccc(Cl)c(-c3nc4cc(C)cc(C)c4o3)c2)cc1 do in these assays?
TRPML1 agonist: 0; TRPML1 inh: 10; PTHR1 agonist: -24%; TRHR enhancer: 1; TRHR agonist: 0; GLP1R cytotox: -4%

How did NC(=O)C1(c2ccccc2)CCCN1C(=O)c1ccccc1Br (centres undefined) do in these assays?
TRPML1 agonist: 4; TRPML1 inh: -20; PTHR1 agonist: -29%; TRHR enhancer: 36*; TRHR agonist: 0; GLP1R cytotox: 2%

Results for O=C1CCC[C@@H]2CC(Nc3ccccc3)C[C@@H]3CCN1[C@H]23 (some centres undefined) ?
TRPML1 agonist: -1

How did Cc1cc2nc(/C(C#N)=C\c3ccc(-c4ccccc4C(=O)O)o3)[nH]c2cc1C do in these assays?
TRPML1 agonist: 16; TRPML1 inh: 6; PTHR1 agonist: -7%; TRHR enhancer: 1; TRHR agonist: 39*; GLP1R cytotox: 106%

Results for CCOC(=O)c1ccc2c(c1)N(C)C(=O)c1ccccc1S2 ?
PTHR1 agonist: -10%; TRHR enhancer: -1; TRHR agonist: -1; GLP1R cytotox: 3%

How did Cc1ccc(NCc2ccc(O)c3ncccc23)cc1C do in these assays?
TRPML1 agonist: -1; TRPML1 inh: 8; PTHR1 agonist: inactive; TRHR enhancer: -3; TRHR agonist: 0; GLP1R cytotox: -5%

How did COC(=O)Cc1c(C)c2ccc(OCC(=O)N(C)C)cc2oc1=O do in these assays?
TRPML1 agonist: 0; TRPML1 inh: 28; PTHR1 agonist: -4%[57.5 µM]; TRHR enhancer: 30*; TRHR agonist: 1; GLP1R cytotox: 2%

How did CC(C)(C)n1ncc2c(=O)n(Cc3ccccc3-c3ccccc3)cnc21 do in these assays?
TRPML1 agonist: 2; TRPML1 inh: 7

What do the screens show for `CCCC(=O)Nc1ccccc1N1CCN(C(=O)C(C)C)CC1`?
TRPML1 agonist: 1; TRPML1 inh: -6; PTHR1 agonist: inactive; TRHR enhancer: 32*; TRHR agonist: -1; GLP1R cytotox: 4%

How did CN(C)c1ccc(C=O)cc1Cl do in these assays?
TRPML1 agonist: -1

How did C/C(=N\NC(N)=O)C1(C)CCCCC1 do in these assays?
TRPML1 agonist: 0; TRPML1 inh: 2; PTHR1 agonist: 10%; TRHR enhancer: 35*; TRHR agonist: 0; GLP1R cytotox: -9%

What do the screens show for `Cc1c(Cl)cccc1-n1c(SCC(=O)NCc2ccccc2)nc2n[nH]c(C)c2c1=N`?
TRPML1 agonist: 2; TRPML1 inh: 21; PTHR1 agonist: -88%; TRHR enhancer: 42*; TRHR agonist: -1; GLP1R cytotox: -22%

How did Cc1ccc(NC(=O)COC(=O)Cn2c(C)csc2=O)cc1 do in these assays?
TRPML1 agonist: -1; TRPML1 inh: -1; PTHR1 agonist: 0%; TRHR enhancer: -1; TRHR agonist: 0; GLP1R cytotox: 0%

How did O=S(=O)(c1ccc2c(c1)OCCO2)N1CCN(S(=O)(=O)c2ccccc2Cl)CC1 do in these assays?
TRHR enhancer: 1; TRHR agonist: 0

Results for C[n+]1ccc(/C=N/Nc2nc(Cl)c(C#N)c(Cl)c2Cl)cc1 ?
TRPML1 agonist: 10; TRPML1 inh: -7; PTHR1 agonist: -14%; TRHR enhancer: -2; TRHR agonist: 7; GLP1R cytotox: 10µM*

How did S=C(NCCCc1cnc[nH]1)NCCCN(Cc1ccc(Cl)cc1)c1ccc(Br)cc1 do in these assays?
TRPML1 agonist: 3

How did C=CCn1c(SCC(=O)NCc2ccco2)nnc1-c1cccc(N(C)C)c1 do in these assays?
TRPML1 agonist: -1

How did c1ccc2nccnc2c1 do in these assays?
TRPML1 agonist: 1
